This is part of a sample that, as a whole, favours compounds with a hit. Of some 79,000 tested, about 15% had one in any assay. Values without a mark were called inactive. Calls of active or inactive are those of the source. No stated cut-off is given here; in the data, active means growth inhibition above about 70%; inactive means the rest.
How the values were obtained:
[1] = NCI Yeast Anticancer Drug Screen. Data for the rad50 strain (AID 155);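 further: 0% = growth of vehicle-only cultures of the same strain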; conditions: S. cerevisiae rad50 strain growth inhibition, active compounds read high
In short: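 Readout: growth inhibition relative to vehicle-treated cultures. Compound exposure was carried out in a genetically defined yeast strain deficient in DNA damage repair.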

[2] = NCI Yeast Anticancer Drug Screen. Data for the mec2-1 strain (AID 157); conditions: S. cerevisiae mec2-1 strain, active compounds read high
In short: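 Readout is yeast growth inhibition, normalised to vehicle-treated controls, in the mec2-1 strain exposed to compound.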

[3] = NCI Yeast Anticancer Drug Screen. Data for the sgs1 mgt1 strain (AID 161);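 further: 0% = growth of cultures given vehicle only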; conditions: S. cerevisiae sgs1 mgt1 strain, active compounds read high
In short: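 Percent growth inhibition was derived by comparing compound-exposed mutant yeast with vehicle-exposed cultures. The strain carries alterations in DNA damage repair.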

[4] = NCI Yeast Anticancer Drug Screen. Data for the cln2 rad14 strain (AID 165);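 further: 0% = growth equal to vehicle treated cultures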; conditions: S. cerevisiae cln2 rad14 strain, active compounds read high
In short: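 Relative to vehicle controls, growth inhibition of compound-treated cln2 rad14 yeast was recorded.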

[5] = NCI Yeast Anticancer Drug Screen. Data for the bub3 strain (AID 167); conditions: S. cerevisiae bub3 mutant strain, active compounds read high
In short: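 Readout: yeast growth inhibition, expressed relative to vehicle-only wells. The test organism is a mutant strain from a panel with lesions in DNA repair or checkpoint genes.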

[6] = NCI Yeast Anticancer Drug Screen. Data for the mlh1 rad18 strain (AID 175); conditions: S. cerevisiae mlh1 rad18 strain growth inhibition, active compounds read high
In short: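 Test agents were incubated with a yeast strain of defined genotype (DNA damage repair defect). Inhibition of growth was derived by comparison with vehicle-exposed cultures.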

[7] = at 5.0 µM (retest, dose inferred, filed as 0.5)
[8] = at 50.0 µM (retest, dose inferred, filed as 5.0)

Compound | growth inhibition [1, 7] | growth inhibition [1, 8] | growth inhibition ([1]; at 50.0 µM) | growth inhibition [2, 7] | growth inhibition [2, 8] | growth inhibition ([2]; at 50.0 µM) | growth inhibition [3, 7] | growth inhibition [3, 8] | growth inhibition ([3]; at 50.0 µM) | growth inhibition [4, 7] | growth inhibition [4, 8] | growth inhibition ([4]; at 50.0 µM) | growth inhibition [5, 7] | growth inhibition [5, 8] | growth inhibition ([5]; at 50.0 µM) | growth inhibition [6, 7] | growth inhibition [6, 8] | growth inhibition ([6]; at 50.0 µM)
Cc1cc(=O)n(-c2ccc(F)cc2)n1C | 1% | 0% | 30.9% | -6% | 1% | -5.7% | 0% | 2% | 31.7% | 3% | 15% | 22.9% | 0% | -2% | 25.4% | 2% | -16% | -23.6%
Cc1cc(NC(=S)SCc2ccc(F)cc2)ccc1Br | 49% | 99% (active) | 90.7% (active) | 32% | 100% (active) | 92.8% (active) | 58% | 100% (active) | 91.8% (active) | 46% | 99% (active) | 90.7% (active) | 56% | 100% (active) | 92.3% (active) | 33% | 98% (active) | 91.4% (active)
CCn1nc(-c2ccccc2)c2c1N(C)c1ccccc1-n1c(-c3ccccc3)nnc1-2 | -1% | 49% | 98.7% (active) | -16% | 99% (active) | 99% (active) | 3% | 45% | 99.2% (active) | 14% | 98% (active) | 99% (active) | -11% | 99% (active) | 99.2% (active) | 7% | 98% (active) | 99.2% (active)
COc1cccc2c1OC(c1ccc(C#N)cc1)C([N+](=O)[O-])=C2 (centres undefined) | 84% (active) | 97% (active) | 86.2% (active) | 84% (active) | 98% (active) | 90.8% (active) | 87% (active) | 98% (active) | 87.2% (active) | 47% | 97% (active) | 89.8% (active) | 74% (active) | 98% (active) | 89.8% (active) | 92% (active) | 98% (active) | 83.5% (active)
NC1CCCCC1N.O=S(=O)([O-])CCCN1CCOCC1.O=S(=O)([O-])CCCN1CCOCC1.[Pt+4] | -12% | 89% (active) | 99% (active) | -6% | 73% (active) | 98.9% (active) | 0% | 87% (active) | 99% (active) | -14% | 58% | 99% (active) | 10% | 92% (active) | 98.6% (active) | 20% | 98% (active) | 99.2% (active)
C=CCN1CCC(OC(=O)C(O)(/C=C\CC)C2CCCC2)CC1 (centres undefined) | 19% | 61% | 68.8% | 13% | 40% | 48.9% | 37% | 63% | 70.2% (active) | 17% | 75% (active) | 62.8% | 12% | 83% (active) | 61.6% | 7% | 67% | 59.5%
O=C(O)Cc1ccc2c(c1O)C(=O)c1ccccc1C2=O | 1% | 20% | 89.3% (active) | 0% | 31% | 67.2% | 1% | 28% | 78.8% (active) | -2% | 7% | 57.5% | 0% | 50% | 65.9% | 0% | 29% | 74.1% (active)
O=C(O)Cc1ccc2ccccc2c1-c1ccccc1 | -1% | 93% (active) | 86.7% (active) | -11% | 93% (active) | 91.8% (active) | 2% | -19% | 85% (active) | -3% | 98% (active) | 95% (active) | -11% | 92% (active) | 94.7% (active) | -20% | 94% (active) | 90.2% (active)
O=C(COc1ccc(Cl)cc1)OCCO | 0% | 0% | 4.9% | -4% | 0% | -5.75% | -3% | -1% | 0.4% | 3% | 5% | 40.4% | 2% | 4% | -5.6% | 3% | 5% | -25.6%
COc1c(O)cc2c(c1O)C(=O)C1=C(CCCC1)C2=O | -4% | 63% | 47.1% | 2% | 49% | 22.2% | 4% | 88% (active) | 62.1% | -5% | 22% | 38.9% | 11% | 80% (active) | 65% | 2% | 70% (active) | 21.3%
C=C1CC(Cn2cc(Br)c(=O)[nH]c2=O)(c2ccc(Br)cc2)OC1=O (centres undefined) | 14% | 98% (active) | 97.8% (active) | 30% | 98% (active) | 98.7% (active) | 29% | 98% (active) | 97.8% (active) | 19% | 90% (active) | 97.2% (active) | 4% | 97% (active) | 97.2% (active) | 40% | 99% (active) | 98.7% (active)
Cc1ccc(C(=O)C(CCC#N)(CCC#N)CCC#N)cc1 | -8% | -5% | -13.7% | -8% | -17% | -0.25% | -1% | -11% | 8.85% | -15% | -3% | -6.25% | 12% | 15% | 1.1% | 4% | -6% | 4.3%
CCC1=C(c2ccccc2)C(O)(c2ccccc2)C(CC)C1=O (centres undefined) | -3% | 99% (active) | 94% (active) | -5% | 99% (active) | 92.5% (active) | -7% | 99% (active) | 97.3% (active) | 5% | 99% (active) | 92.2% (active) | -4% | 99% (active) | 97.7% (active) | -2% | 98% (active) | 97.8% (active)
C=CCN1/C(=C/C=C\c2sc3ccccc3[n+]2CC=C)Sc2ccccc21 | 60% | 98% (active) | 91.7% (active) | 80% (active) | 99% (active) | 93.6% (active) | 95% (active) | 99% (active) | 93.7% (active) | 93% (active) | 99% (active) | 93.5% (active) | 98% (active) | 99% (active) | 92.2% (active) | 90% (active) | 98% (active) | 91.8% (active)
Fc1ccc(NC(=S)SCc2ccco2)cc1 | 5% | 87% (active) | 89% (active) | 0% | 71% (active) | 61.6% | 5% | 67% | 84.7% (active) | 1% | 24% | 42.5% | -5% | 34% | 26.6% | 1% | 77% (active) | 95.4% (active)
O=c1c(SSc2coc3ccccc3c2=O)coc2ccccc12 | 22% | 99% (active) | 94.4% (active) | 27% | 96% (active) | 96.3% (active) | 27% | 98% (active) | 87.5% (active) | 42% | 94% (active) | 91.3% (active) | 13% | 94% (active) | 71.9% (active) | 17% | 97% (active) | 93.5% (active)
COc1ccc(/C=C/C(C)=N/NC(=S)NCC(C)C)cc1 | -9% | 55% | 15.8% | -12% | 47% | 45% | -2% | 71% (active) | 75.2% (active) | -17% | 48% | 18.4% | -6% | 57% | 88.8% (active) | 3% | 61% | 52.5%
C[N+]1(C)CCCC(OCCCCCCCCCCCCCCOC2CCC[N+](C)(C)C2)C1 (centres undefined) | 14% | 95% (active) | 87.9% (active) | 34% | 98% (active) | 80.5% (active) | 35% | 97% (active) | 98.8% (active) | 37% | 92% (active) | 98.2% (active) | 37% | 94% (active) | 97.6% (active) | 77% (active) | 97% (active) | 99% (active)

Reference: PubChem BioAssay (NCI)
